Measurements published in PubChem BioAssay (EPA / NIEHS).
Active and inactive are the calls of the source. Rule for the calls: active = hit-call score of the fitted dose curve at least 0.9, where 1 is the maximum; inactive = score below 0.9.

Read-out: C-C motif chemokine 2 (Homo sapiens) (UniProt P13500)
Assay: BSK_KF3CT_MCP1: BioMAP Diversity Plus: KF3CT Assay for Monocyte Chemoattractant Protein 1 (MCP1/CCL2) Biomarker Activity (AID 2283073)
Details: primary human keratinocytes with fibroblasts; actives raise or lower the signal
Experimental: BSK_KF3CT is a cell-based, multiplexed-readout assay that uses keratinocytes and foreskin fibroblasts, a human skin primary cell co-culture, with measurements taken at 24 hours after chemical dosing in a 96-well plate.BSK_KF3CT_MCP1 is an assay component measured in the BSK_KF3CT assay. It measures MCP-1 antibody related to regulation of gene expression using ELISA technology.Data from the assay component BSK_KF3CT_MCP1 was analyzed into 1 assay endpoint. This assay endpoint, BSK_KF3CT_MCP1, was analyzed with bidirectional fitting relative to DMSO as the negative control and baseline of activity. Using a type of binding reporter, gain or loss-of-signal activity can be used to understand changes in the signaling as they relate to the gene CCL2. Furthermore, this assay endpoint can be referred to as a primary readout, because this assay has produced multiple assay endpoints where this one serves a signaling function. To generalize the intended target to other relatable targets, this assay endpoint is annotated to the cytokine intended target family, where the subfamily is chemotactic factor.
The levels of cell surface (or secreted, indicated by the prefix "s") biomarker endpoints were measured by ELISA. Overt cytotoxicity to cells in confluent adherent cultures (all systems other than the BT system) was assessed by measuring total protein levels using sulforhodamine B (SRB) staining in parallel cultures at the time of biomarker measurements, indicated as SRB endpoints. For proliferation assays for adherent cell types, individual cell types are cultured at sub-confluence and relative cell numbers quantified by SRB staining at time points optimized for each system (48 h: 3C and CASM3C systems; 72 h: BT and HDF3CGF systems; 96 h: SAg system). SRB was performed by staining cells with 0.1% SRB after fixation with 10% TCA and reading wells at 560 nm.Viability and proliferation of PBMC (T cells) was quantified by Alamar Blue reduction for the SAg and BT systems. For PBMC viability (referred to as PBMC Cytotoxicity within the assay endpoint names), cells were plated (75,000/well in a 96-well plate) and then chemical samples added for 1 h before addition of activators, SEB and TSST-1 (20 ng/mL final concentration each). Cells were incubated for 90 h. Then, Alamar Blue (20 uL/well) (Invitrogen, Cat DAL1100) was added for 6 h, and the plates were read with a fluorescence microplate reader at 546/580 nm (excitation/emission). For PBMC proliferation, cells were plated and activated as above but incubated for only 16 h prior to addition of Alamar Blue. Plates were read after 6 h.

SMILES | outcome | AC50
CN(C)C(=O)Nc1ccc(Cl)cc1 | inactive | 
Cc1cc(N=Nc2ccccc2C)ccc1N | inactive | 
CCCSC(=O)N(CCC)CCC | inactive | 
C1=Cc2cccc3cccc1c23 | inactive | 
CCCCCOC(=O)c1ccccc1C(=O)OCCCCC | inactive | 
C[N+](C)(C)CC1CO1 (stereo not given) | inactive | 
Nc1cc(Cl)cc(C(=O)O)c1Cl | inactive | 
CN(C)c1ccc(C(=O)c2ccc(N(C)C)cc2)cc1 | inactive | 
c1ccc(C2CO2)cc1 (stereo not given) | inactive | 
CCN(CC)N=O | inactive | 
N#CC(Br)(Br)C(N)=O | inactive | 
Nc1ccc(Cc2ccc(N)cc2)cc1 | inactive | 
CC(O)CCO (stereo not given) | inactive | 
Oc1ccccc1Cl | inactive | 
N#CC(Br)Br | inactive | 
Clc1ccc(Cl)c(Cl)c1 | inactive | 
CCCCCCCCCCCCCN1CC(C)OC(C)C1 (stereo not given) | inactive | 
c1ccc(N=Nc2ccccc2)cc1 | inactive | 
O=[N+]([O-])C(Br)(CO)CO | inactive | 
CC(C)(C)C(O)(CCc1ccc(Cl)cc1)Cn1cncn1 (stereo not given) | inactive | 

SMILES | outcome | AC50
c1ccc(NNc2ccccc2)cc1 | inactive | 
O=[N+]([O-])c1ccc(Oc2ccc(Cl)cc2Cl)cc1 | inactive | 
CCC(C)c1ccc(O)cc1 (stereo not given) | inactive | 
CCN(CC)CCO | inactive | 
Clc1ccccc1Cl | inactive | 
c1ccc2c(c1)oc1ccccc12 | inactive | 
ClCCOCCCl | inactive | 
CC(C)(C)OOC(=O)c1ccccc1 | inactive | 
C[C@]12C=CC3=C4CCC(=O)C=C4CC[C@H]3[C@@H]1CC[C@@H]2O | inactive | 
COc1cc(C=O)cc2c1[C@H](COC(N)=O)[C@]1(OC(C)=O)ON2C[C@H]2[C@@H]1N2C(C)=O |  | 1.1 µM (active)
O=C(N[C@H](c1ccccc1)[C@@H]1CN2CCC1CC2)c1c(Cl)ccc(C(F)(F)F)c1Cl | inactive | 
CCCCC(CC)COC(=O)c1ccc(C(=O)OCC(CC)CCCC)c(C(=O)OCC(CC)CCCC)c1 (stereo not given) | inactive | 
OCCCBr | inactive | 
Oc1ccc2ccc3cccc4ccc1c2c34 | inactive | 
Cc1ccc(N)c(N)c1 | inactive | 
O=Cc1ccco1 | inactive | 
CC(C)(OOC(C)(C)c1ccccc1)c1ccccc1 | inactive | 
CC(C)(O)c1cnn2c(-c3ccc(F)c(-c4c(F)cccc4C#N)c3)cnc2n1 | inactive | 
Cc1cccc(N)c1N | inactive | 
CN(C)c1ccccc1 | inactive | 
